This note sets out measurements from PubChem BioAssay AID743395 (Broad Institute, 2014).

Screen size: about 1,200 compounds; about 480 (40%) were called active. So high a share suggests a set chosen from earlier hits. Not all results are given here. Potency and affinity values are given separately. Values without a mark were called inactive. No rule for the calls is given here.

This assay can be described thus: viability loss in human hepatoma cells – cell-based, CellTiter-Glo luminescence, cherry-pick, set 2, cytotoxicity control, dose response (AID 743395).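 Also: 0% = neutral control wells and -100% = positive control wells.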 As to conditions: HepG2 viability, CellTiter-Glo ATP luminescence, 72 h; series mostly up to 26 µM; activity change, negative = cytotoxicity: at the top concentration. (Cellular ATP, detected with luciferase, serves as a proxy for viable cell number.)
Take `C[C@H](CO)N1C[C@H](C)[C@H](CN(C)C(=O)c2ccc3c(c2)OCO3)Oc2cc(C#Cc3ccccc3F)ccc2S1(=O)=O`: the “activity change, negative = cytotoxicity” value was 62.9%.

Regarding `COc1ccc(C)cc1NC(=O)C(OC(=O)c1ccc(Cl)c(S(=O)(=O)N(C)c2ccccc2)c1)c1ccccc1` (stereo unspecified), the “activity change, negative = cytotoxicity” value is 6.28%.

With `O=c1c(O)c(-c2cccs2)oc2ccc(Cl)cc12`, the “activity change, negative = cytotoxicity” value was -32.4%.

`CC(C)Oc1ccc(S(=O)(=O)N2CCOCC2)cc1NC(=O)CCCSc1ccccc1`: the “activity change, negative = cytotoxicity” value is 7.1%.

As for `O=C(NCCCN1CCCC1=O)c1cc(S(=O)(=O)N2CCOCC2)c(Cl)cc1Cl`, the “activity change, negative = cytotoxicity” value is 1.04%.

For the compound `c1ccc2c(c1)N1CCCN=C1N2CCN1CCCCC1`, the “activity change, negative = cytotoxicity” value was -12.9%.

For the compound `COc1ccc(NC(=O)N(C)C[C@@H]2Oc3cc(C#CCC(C)C)ccc3S(=O)(=O)N([C@H](C)CO)C[C@@H]2C)cc1`, the “activity change, negative = cytotoxicity” value is 7.43%.

As to `Cc1ccc(S(=O)(=O)N2CCOCC2)cc1NC(=O)CSc1nnc(COc2ccccc2F)n1N`, the “activity change, negative = cytotoxicity” value is -0.298%.

On to `O=C(NCC(c1cccs1)N1CCOCC1)c1ccc(OCc2ccccc2)cc1` (stereo unspecified), for which the “activity change, negative = cytotoxicity” value was 12.2%.

Turning to `CCOC(=O)[C@H](CCc1ccccc1)N[C@@H](C)C(=O)N1[C@H](C(=O)O)C[C@@H]2CCC[C@@H]21`, the “activity change, negative = cytotoxicity” value was -17.6%.

As for `CCOc1ccc(NS(=O)(=O)c2cc(NC(=O)CCNC(=O)c3ccco3)ccc2OC)cc1`, the “activity change, negative = cytotoxicity” value was -23.6%.

As to `CC(=O)OCC(=O)NCCCOc1cccc(CN2CCCCC2)c1`, the “activity change, negative = cytotoxicity” value was -9.23%.

Consider `Cc1c(C)c2c(OCC(=O)N3CCC(O)CC3)cc3c(c2oc1=O)CCC(C)(C)O3`, for which the “activity change, negative = cytotoxicity” value is -0.002%.

For `CN(Cc1cccs1)C(=O)c1cccc(S(=O)(=O)N2CCCCCC2)c1`, the “activity change, negative = cytotoxicity” value is -15.8%.

For the compound `CCOc1ccc(C(=O)N[C@H](C(=O)Nc2cccc(S(=O)(=O)N3CCCCC3)c2)C(C)C)cc1`, the “activity change, negative = cytotoxicity” value was 34.1%.

For `COC(CNC(=O)[C@H](Cc1ccccc1)N1Cc2ccccc2C1=O)OC`, the “activity change, negative = cytotoxicity” value is 1.08%.

For the compound `CC(C(=O)O)N(C(=O)c1ccccc1)c1ccc(F)cc1` (stereo unspecified), the “activity change, negative = cytotoxicity” value is -6.57%.

As for `COc1ccc(NC(=O)C2CCCN2C(=O)Nc2cccc(F)c2)cc1` (stereo unspecified), the “activity change, negative = cytotoxicity” value was -4.96%.

As to `O=C(NCCC1CCCCN1S(=O)(=O)c1cccs1)C(=O)Nc1ccc(F)cc1F` (stereo unspecified), the “activity change, negative = cytotoxicity” value was -11.5%.

Take `Cc1ccc(OCC(=O)Nc2ccc(CN3CCCCC3)cc2)c(C)c1`: the “activity change, negative = cytotoxicity” value was -4.73%.

Consider `N#CC(C#N)=C1C=C2C=C(N3CCOCC3)CCC2CC1` (stereo unspecified), for which the “activity change, negative = cytotoxicity” value is -4.57%.

For `CCN(CC)C1=CC2=CC(=C(C#N)C#N)CCC2CC1` (stereo unspecified), the “activity change, negative = cytotoxicity” value is 2.84%.

For the compound `C#C[C@]1(O)CC[C@H]2[C@@H]3CCc4cc(OC)ccc4[C@H]3CC[C@@]21C`, the “activity change, negative = cytotoxicity” value is -1.22%.

Turning to `CC12CCC3c4ccc(O)cc4CCC3C1CCC2=O` (stereo unspecified), the “activity change, negative = cytotoxicity” value is -5.95%.

`COc1cccc(C#Cc2ccc3c(c2)O[C@@H](CN(C)C(=O)c2ccccn2)[C@H](C)CN([C@@H](C)CO)S3(=O)=O)c1`: the “activity change, negative = cytotoxicity” value was 11.2%.

Take `O=C(O)COC(=O)Cc1ccccc1Nc1c(Cl)cccc1Cl`: the “activity change, negative = cytotoxicity” value is -6.65%.

On to `Cc1ccc(C(=O)Nc2cccc(C(F)(F)F)c2)cc1Nc1cnccn1`, for which the “activity change, negative = cytotoxicity” value was 2.75%.

Regarding `CC(=O)c1cc(NC(=O)c2cccc(C(F)(F)F)c2)c(=O)oc1C`, the “activity change, negative = cytotoxicity” value was 1.46%.

`COCCNc1nc(Nc2ccc(C)cc2C)c2sccc2n1`: the “activity change, negative = cytotoxicity” value is -3.94%.

For `Cn1cccc1C(=O)OCC(=O)NCc1ccc2c(c1)OCO2`, the “activity change, negative = cytotoxicity” value was -11.8%.

`CC(=O)NS(=O)(=O)c1ccc(NC(=O)CSc2ccc(Cl)cc2)cc1`: the “activity change, negative = cytotoxicity” value is -2%.

Consider `CC(C)(C)C(=O)Nc1ccc(S(=O)(=O)NC2=NCCCCC2)cc1`, for which the “activity change, negative = cytotoxicity” value is -0.044%.

Take `Cc1ccc(S(=O)(=O)Nc2cc(C)cc(CCNC=O)c2C)cc1`: the “activity change, negative = cytotoxicity” value was 4.38%.

Regarding `Cc1cc(O)cc2c1C1CCC3(C)C(=O)CCC3C1C=C2` (stereo unspecified), the “activity change, negative = cytotoxicity” value was 8.57%.

With `COc1ccc(-c2oc3ccc(-c4cc(OC)c(OC)c(OC)c4)cc3c2C#Cc2ccccn2)cc1`, the “activity change, negative = cytotoxicity” value is -5.9%.

For `COc1ccc(CCn2c(NN=C(C)C)nc3c2c(=O)[nH]c(=O)n3C)cc1`, the “activity change, negative = cytotoxicity” value was -1.37%.

With `CCCCNC(=O)CSc1nc2ccc(C)cc2[nH]1`, the “activity change, negative = cytotoxicity” value is 4.44%.

Consider `COC(=O)c1ccc(C(=O)NC2CCCc3c2cnn3-c2cc(F)cc(F)c2)nc1` (stereo unspecified), for which the “activity change, negative = cytotoxicity” value is -22.1%.

Consider `COC(=O)C1=CN(c2ccc3c(c2)OCO3)C(N)=C(C#N)C1c1cccc(F)c1` (stereo unspecified), for which the “activity change, negative = cytotoxicity” value was -9.02%.

Consider `COc1cccc(NC(=O)c2cnc(SCC(=O)NCc3ccc4c(c3)OCO4)n(C)c2=O)c1`, for which the “activity change, negative = cytotoxicity” value was -13.8%.

As to `O=C(Nc1ccc(F)cc1)N1CCCCN2[C@H](C1)[C@H](c1ccc(-c3cccc(F)c3)cc1)[C@@H]2CO`, the “activity change, negative = cytotoxicity” value was -14.1%.

Regarding `OC[C@@H]1[C@@H](c2ccc(C#CC3(O)CCCC3)cc2)[C@H]2CN(Cc3ccccc3F)CCCCN12`, the “activity change, negative = cytotoxicity” value was -24.4%.

Consider `C/C=C/c1ccc([C@@H]2[C@H](CO)N3CCCCN(S(=O)(=O)c4ccccc4)C[C@@H]23)cc1`, for which the “activity change, negative = cytotoxicity” value is 9.51%.

For `O=C(Nc1ccccc1)N1C[C@H]2[C@@H](c3ccccc31)[C@H](CO)N2C(=O)c1ccccn1`, the “activity change, negative = cytotoxicity” value is -1.86%.

On to `CCOc1ccc(NC(=O)CN(c2ccc([N+](=O)[O-])cc2)S(=O)(=O)c2ccccc2)cc1`, for which the “activity change, negative = cytotoxicity” value was -26%.

Regarding `Cc1ccc(NC(=O)Cc2nc(-c3c[nH]c(C(=O)N4CCCC4)c3)cs2)c(C)c1`, the “activity change, negative = cytotoxicity” value was -12.1%.
